The results in this text go back to the supplement of paper PMC6522484.

± gives the standard deviation of the averaged measurements.

For test [1], the system named is DLD1. The test is described as follows: cell viability (CellTiter-Glo) relative to plate median (fraction of plate median); higher = more viable cells. The conditions noted are these: 5 µM; treatment time 24 h; reporter: 7TFP. The method, boiled down:
(§1)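 Library compounds, at a final 5 µM, stayed on reporter cells for 24 h. The cells were colorectal cancer lines stably transduced with lentiviral TCF/Wnt firefly luciferase reporters, seeded in 384-well plates 24 h before dosing. Firefly luciferase or CellTiterGlo luminescence from parallel plates was normalised to the plate median in webcellHTS2 (additive, no log transformation), and two independent replicates were averaged.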
In general terms: Cellular ATP, detected with luciferase, serves as a proxy for viable cell number.

Another test deals with HCT116. The test is described as above. The settings on record: 5 µM; treatment time 24 h; reporter: TCF4/Wnt. In a few lines: as §1
Test [2] relates to SW480. Described as above. The settings on record: 5 µM; treatment time 24 h; reporter: 7TFP. The method, boiled down:
as §1

Test [3] concerns DLD1. Kind of test: TCF/Wnt firefly luciferase reporter signal relative to plate median (fraction of plate median); higher = higher Wnt reporter signal. The conditions noted are these: 5 µM; treatment time 24 h; reporter: 7TFP. The method, boiled down:
as §1

The subject of test [4] is SW480. Described as above. The conditions noted are these: 5 µM; treatment time 24 h; reporter: 7TFP. In a few lines: as §1

For `O=C1NCC2(CCN(CCc3ccccc3)CC2)O1`, the results for the cell viability in the test on DLD1 [1], in the test with HCT116 and in the test on SW480 [2] were 0.8925 ± 0.0021, 1.06 ± 0.078 and 0.963 ± 0.018, respectively. Besides, the entries for the “TCF/Wnt firefly luciferase reporter signal” value with DLD1 [3] and in the test with SW480 [4] were 1.05 ± 0.095 and 1.01 ± 0.062, respectively.

In the case of `CN(C)CCc1c[nH]c2ccc(CS(=O)(=O)N3CCCC3)cc12`, the figures for the cell viability in the test with DLD1 [1], with HCT116 and in the test on SW480 [2] were 0.875 ± 0.04, 0.929 ± 0.088 and 0.999 ± 0.086, respectively. Moreover, the “TCF/Wnt firefly luciferase reporter signal” value with DLD1 [3] was determined as 1.17 ± 0.035; with SW480 [4] it was 1.06 ± 0.088.

With `C=CCSCC=C`, the results for the cell viability in the test with DLD1 [1], in the test with HCT116 and with SW480 [2] were 0.9785 ± 0.0078, 0.967 ± 0.047 and 0.98 ± 0.029, respectively. Also, the entries for the “TCF/Wnt firefly luciferase reporter signal” value with DLD1 [3] and in the test on SW480 [4] were 0.959 ± 0.015 and 0.95 ± 0.05, respectively.

As to `COc1c(O)cc2c(-c3ccccc3)cc(=O)oc2c1OC`, the cell viability in the test on DLD1 [1] came to 0.989 ± 0.016; in the test on HCT116 it was 1.03 ± 0.028; in the test on SW480 [2] it was 0.977 ± 0.061. Besides, the entries for the “TCF/Wnt firefly luciferase reporter signal” value in the test on DLD1 [3] and in the test with SW480 [4] were 1.03 and 0.977 ± 0.033, respectively.

As for `C=C1c2cccc(O)c2C(=O)C2=C(O)[C@]3(O)C(=O)C(C(N)=O)=C(O)[C@@H](N(C)C)[C@@H]3[C@@H](O)[C@H]12`, the figures for the cell viability in the test on DLD1 [1], in the test on HCT116 and in the test with SW480 [2] were 0.968 ± 0.0014, 0.928 ± 0.13 and 0.969 ± 0.073, respectively. Further, the “TCF/Wnt firefly luciferase reporter signal” value in the test with DLD1 [3] is 1.06 ± 0.26; in the test on SW480 [4], 1.11 ± 0.064.

For the compound `O=c1cc(CO)occ1O`, the figures for the cell viability in the test with DLD1 [1], in the test on HCT116 and with SW480 [2] were 1.02 ± 0.057, 1.13 ± 0.099 and 0.932 ± 0.011, respectively. In addition, the “TCF/Wnt firefly luciferase reporter signal” value with DLD1 [3] worked out at 0.952 ± 0.069; in the test with SW480 [4] it was 1.04 ± 0.083.

Consider `CC1(C)OC(=O)NC1=O`, for which the cell viability in the test with DLD1 [1] was found to be 0.893 ± 0.18; in the test on HCT116, 0.9705 ± 0.0064; in the test on SW480 [2] it was 0.965 ± 0.092. The “TCF/Wnt firefly luciferase reporter signal” value is 1.08 ± 0.11 with DLD1 [3] and 0.932 ± 0.14 in the test with SW480 [4].

In the case of `Cc1cc2c(s1)Nc1ccccc1N=C2N1CCN(C)CC1`, the cell viability turned out to be 0.979 ± 0.0057 in the test on DLD1 [1], 1.14 ± 0.12 in the test with HCT116 and 1.03 ± 0.063 in the test with SW480 [2]. Moreover, in the test with DLD1 [3], the “TCF/Wnt firefly luciferase reporter signal” value came out at 1.05 ± 0.071.

In the case of `O=C(/C=C/c1ccc(O)c(O)c1)O[C@H](Cc1ccc(O)c(O)c1)C(=O)O`, the figures for the cell viability in the test on DLD1 [1], in the test on HCT116 and in the test with SW480 [2] were 1.04 ± 0.014, 0.947 ± 0.09 and 0.998 ± 0.031, respectively. The “TCF/Wnt firefly luciferase reporter signal” value in the test with DLD1 [3] was 0.854 ± 0.015; with SW480 [4], 0.934 ± 0.054.

`COc1ccc2c(c1)OC[C@@H](Cc1ccc(OC)c(OC)c1)[C@H]2O`: the cell viability is 1.09 ± 0.078 in the test on DLD1 [1], 1.06 ± 0.11 in the test with HCT116 and 0.993 ± 0.095 in the test on SW480 [2]. In addition, the “TCF/Wnt firefly luciferase reporter signal” value with DLD1 [3] came out at 0.944 ± 0.011; with SW480 [4], 0.94 ± 0.018.

With `O=C(O[C@@H]1Cc2c(O)cc(O)cc2O[C@@H]1c1ccc(O)c(O)c1)c1cc(O)c(O)c(O)c1`, the cell viability with DLD1 [1] stood at 0.946 ± 0.061; with HCT116 it was 0.805 ± 0.24; in the test on SW480 [2], 1.04 ± 0.1. Further, the “TCF/Wnt firefly luciferase reporter signal” value turned out to be 1.03 ± 0.11 in the test with DLD1 [3] and 1.08 ± 0.021 in the test on SW480 [4].
